# High-throughput results (PubChem)
# Shown are actives, neighbours in structure and some others; about 1.7% of the full set was active somewhere.
# PfHsp40 rescue = compounds rescuing yeast from Plasmodium falciparum HSP40 toxicity; growth rescue, % at 12.5 µM; AID 504582; S. cerevisiae expressing PfHsp40, growth rescue, ATP luminescence; 340,000 tested, 0.68% active; in the data active = growth rescue above about 28%, passing the limit was not always enough;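 note: yeast W303a lacking pdr1 and pdr3 grown in galactose medium; growth measured after three days at 30 °C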
# PrPC surface inh = reduces human prion protein on the cell surface | 370,000 tested, 0.43% active | AID 720596 | inhibition, % at 13.8 µM | P04156 | cell surface PrPC, TR-FRET read-out; in the data active = inhibition above about 24%; note: 0% = median of the test wells and 100% = reference compound wells
# PriA SSB inh = K. pneumoniae PriA-SSBct interaction inhibition; 430,000 tested, 0.6% active; inhibition, % at 33 µM; AlphaScreen SSBct-PriA binding, biotinylated peptide; in the data active = inhibition mostly above about 37%, no sharp cut-off; inactive = mostly below about 20%;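 note: plate controls were negative control peptide for no effect and reference peptide for full effect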
# BJeLR lethal = BJeLR cell viability loss; AID 1554; BJeLR (HRASV12) viability, CellTiter-Glo ATP luminescence, 48 h; 300,000 tested, 0.17% active; inhibition, % (concentration not given with the values); in the data active = inhibition above about 50%
# PrP 5UTR inh = inhibition of PrP 5' UTR reporter expression; inhibition, % (concentration not given with the values); AID 488862; 340,000 tested, 0.35% active; cell-based PrP 5' UTR mRNA reporter, plate reader; in the data active = inhibition above about 52%; note: 0 = median of the neutral control wells
# Yp Topo-I inh = Y. pestis Topo-I inhibition via cleavage products; activity, % at 10 µM; Y. pestis Topo-I cleavage product accumulation, plate reader; 360,000 tested, 0.064% active; in the data active = activity above about 50%, passing the limit was not always enough
# PrP 5UTR single = prion 5' UTR mRNA inhibition, cherry-pick retest; inhibition, % at 2.5 µM; shares compounds with PrP 5UTR inh; cell-based prion protein 5' UTR reporter, plate reader; 1,100 tested, 48% active; in the data active = inhibition above about 54%
# The depositor's hits bear a star; ? = inconclusive; nt = not tested or not shown.
SMILES,PfHsp40 rescue,PrPC surface inh,PriA SSB inh,BJeLR lethal,PrP 5UTR inh,Yp Topo-I inh,PrP 5UTR single
O=C(NCc1cccnc1)NC(=O)c1ccccc1,nt,nt,4.0,nt,nt,nt,nt
O=c1[nH]cnc2c1ncn2[C@@H]1O[C@H](CO)[C@@H](O)[C@H]1O,-0.6,-12.8,-11.7,4.9,79.3*,-5.6,-6.6
Cc1ccc(C(=O)/C=C/Nc2ccccn2)cc1,0.4,2.8,nt,6.1,75.6*,-3.9,61.7*
CS(=O)(=O)c1ccc(-c2cccc(NC(=O)c3cc4ccccc4oc3=O)c2)nn1,nt,nt,7.0,nt,nt,nt,nt
O=C(Cn1c(=O)oc2ccccc21)NCCn1ccnc1C1CC1,nt,nt,-5.0,nt,nt,nt,nt
O=C(NN=Cc1cc(Cl)ccc1O)c1cccnc1,nt,nt,3.1,nt,nt,nt,nt
COc1cc(Nc2ccc(NC(=O)Nc3ccc(C)c(F)c3)cc2)nc(C)n1,nt,nt,-11.0,nt,nt,nt,nt
O=C(Cn1cccc(-c2nc(-c3ccc(Br)cc3)no2)c1=O)NCc1ccco1,nt,nt,-12.0,nt,nt,nt,nt
COc1ccccc1NC(=S)N(Cc1ccccc1)Cc1cccs1,-0.1,-4.7,-18.5,-14.3,67.0*,-0.5,-23.6
COc1cc(N=C2C(=O)N3c4c(cccc42)C(C)=CC3(C)C)cc(OC)c1,-1.0,-2.2,6.8,1.0,9.9,-5.5,nt
COc1ccc(Oc2nc(-c3ccccn3)ncc2OC)cc1,?,-0.9,28.0,1.7,-16.7,10.4,nt
Cc1n[nH]c(C)c1S(=O)(=O)N1CCCC(C(=O)NCc2ccc(F)cc2)C1 (stereo not given),0.8,3.7,-7.5,-8.2,83.7*,-12.3,3.4
Cc1ccccc1[N+](=O)[O-],-0.1,2.7,-1.5,nt,-10.5,3.4,nt
Cc1ccc(C(=O)Nc2ncc(Cc3ccc(SC(F)F)cc3)s2)cc1,-0.5,4.8,-0.4,24.0,62.3*,-11.4,88.8*
COC(=O)C1=C(C)N(Cc2ccccc2)C(=NCc2cccc(C(F)(F)F)c2)N[C@H]1c1cccc(C(F)(F)F)c1,1.8,nt,-10.4,nt,-15.1,2.5,nt
COc1cnc(-c2ccccn2)nc1Cl,nt,nt,39.9,nt,nt,nt,nt
CCN(CC)CCNC(=S)NC(=O)c1cn(-c2ccccc2)nc1-c1ccc(OC)cc1,0.0,-9.0,11.2,12.8,67.2*,-6.6,6.0
CCCN1C=CC(=C2C(=O)c3ccccc3C2=O)C=C1,-0.6,-43.6,-8.6,68.0*,92.7*,12.4,96.3*
Cc1cc(-c2nnc(NC(=O)/C=C/c3cccs3)o2)nn1C,nt,nt,5.0,nt,nt,nt,nt
CCCCn1c2ccc(C)cc2c2nc3ccccc3nc21,nt,nt,-19.0,nt,nt,nt,nt
COC(=O)Cc1[nH]n(-c2nc3ccccc3s2)c(=O)c1C(C)=Nc1ccc(Cl)cc1,23.8,-4.0,2.3,2.7,90.6*,14.9,87.5*
Cc1cc(Cl)ccc1OCC(=O)Nc1cccc(S(=O)(=O)NC2=NCCCCC2)c1,3.2,12.6,0.1,4.6,-32.2,22.9,nt
COc1ccc(NCc2ccc3c(c2)OCO3)cc1Cl,-0.8,0.7,28.0,-4.9,-31.4,-2.5,nt
COC(=O)Cc1[nH]n(-c2nc3ccccc3s2)c(=O)c1C(C)=Nc1ccc(C)cc1,-0.1,5.4,-4.9,4.8,92.4*,3.6,91.9*
CC(C)(C)[C@H]1COC(=O)CCCC/C=C\C[C@H](CC(=O)NCCO)C(=O)N1,-0.3,2.0,-11.6,nt,57.8*,1.7,?
SMILES,PfHsp40 rescue,PrPC surface inh,PriA SSB inh,BJeLR lethal,PrP 5UTR inh,Yp Topo-I inh,PrP 5UTR single
CC(=O)c1sc(NC(=O)C2=COCCO2)nc1C,nt,nt,-19.0,nt,nt,nt,nt
CCOc1ncc(NC(=O)c2c(F)cccc2Cl)c(OCC)n1,nt,nt,-17.0,nt,nt,nt,nt
Cc1ccc(-c2cc3c(N=O)c4ccccc4c-3n[nH]2)cc1,-0.6,-7.2,0.6,69.8*,78.8*,-3.9,80.7*
O=C(Nc1nc2cc3c(cc2s1)OCCO3)c1ccco1,1.0,0.9,-6.7,7.2,78.5*,-2.1,80.6*
C[C@]12CC[C@H](O)C[C@H]1CC[C@@H]1[C@@H]2C[C@@H](O)[C@]2(C)[C@@H](C3=CC(=O)OC3)CC[C@]12O,0.5,2.0,-4.1,nt,59.0*,5.0,65.7*
CC(=NNC(=S)N(Cc1ccccn1)Cc1ccccn1)c1cnccn1,112.5*,1.0,94.5*,nt,79.9*,7.9,58.0*
COc1cccc(NC(=O)CSc2nc(CC(=O)NCc3ccco3)cs2)c1,nt,nt,8.0,nt,nt,nt,nt
CCCNC(=O)c1ccc2c(=O)c(O)c(-c3ccc(C)cc3)[nH]c2c1,-1.2,-4.5,-2.8,7.8,29.6,4.2,nt
COc1ccc2cc3c(N)nn(C(=O)c4ccccc4Cl)c3nc2c1,-0.4,-12.7,-12.4,-1.6,57.6*,12.4,47.0
O=C(Nc1nc(-c2csc(NC(=O)c3ccc(S(=O)(=O)N4CCOCC4)cc3)n2)cs1)c1ccc(S(=O)(=O)N2CCOCC2)cc1,nt,nt,-9.0,nt,nt,nt,nt
O=C(Nc1ccc2c(c1)CN(C(=O)c1cccs1)CC2)c1c(F)cccc1F,nt,nt,2.0,nt,nt,nt,nt
CC(C)(C)n1ncc2c(=O)n(CC(=O)OCc3ccccc3)cnc21,-1.6,1.4,-4.0,3.5,59.9*,1.4,30.0
CCOc1ccc(CN2C(=O)c3ccccc3C2=O)cc1C(=O)NC1CC(C)(C)NC(C)(C)C1,1.8,-2.8,-6.2,nt,84.7*,-2.8,-13.3
N=C(N)SCCc1cccc(CCSC(=N)N)c1,1.0,-3.0,-3.3,5.5,70.5*,1.7,-20.7
O=C(Nc1nc2cc3c(cc2s1)OCO3)C1=COCCO1,-0.1,-3.6,-1.5,21.5,69.8*,-12.8,64.1*
CCOc1ccc(NC(=O)CCSc2nnc3scc(-c4ccc(Cl)cc4)n23)cc1,nt,nt,-12.0,nt,nt,nt,nt
Cc1ccc(NC(=O)Cn2c(C)cc(C)c(-c3nc(-c4ccccc4)no3)c2=O)c(C)c1,nt,nt,-4.0,nt,nt,nt,nt
CCOc1ccc(C(=O)c2cc([N+](=O)[O-])ccc2N2CCOCC2)cc1,0.6,-2.8,-4.0,52.7*,58.0*,4.8,71.5*
COc1ccc(OC)c(C2CC(c3ccc(NS(C)(=O)=O)cc3)=NN2C(=O)c2ccco2)c1 (stereo not given),nt,nt,20.0,nt,nt,nt,nt
CCOc1ccc(-c2noc(Cn3nc(-c4ccc(C)c(C)c4)ccc3=O)n2)cc1OC,nt,nt,-9.0,nt,nt,nt,nt
CCN(CC)C(=S)Nc1ccc(OC)cc1,2.0,-2.3,-1.5,3.7,55.5*,3.5,-14.8
CC1CN(C(=O)[C@@H]2CCCN2S(=O)(=O)c2ccc(Cl)cc2)CC(C)O1 (stereo not given in full),1.9,0.9,1.6,nt,84.5*,4.4,-11.6
CCC(CO)Oc1cc(NCc2ccc(Cl)cc2)c2ncn(C(C)C)c2c1 (stereo not given),0.3,-5.7,3.5,nt,-4.8,5.5,nt
COc1cccc(C(=O)N2CCN=C2SCc2ccc(Cl)cc2Cl)c1,nt,nt,-11.0,nt,nt,nt,nt
C=Cc1cc(OC)c2c(c1)c(=O)oc1c2cc(OC)c2c(O)ccc(C3OC(C)C(O)C(C)(O)C3O)c21 (stereo not given),5.5,31.2*,0.7,nt,68.3*,-5.9,75.5*
Cc1cccc(CC(=O)NCC(O)c2ccsc2)c1 (stereo not given),nt,nt,5.0,nt,nt,nt,nt
